In the supplement of paper PMC6555819:

Legend:
Assay in all cases: PBM binding z-score (relative to random genomic background probes); higher = stronger binding; sequences stand for … in GC…GCGATTGACAGCGTAGAATGAAGG
[1] = system: FXR:RXRa (NR concentration 270 nM, RXRa partner concentration 90 nM)
Method in brief: (§1)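 Ligand-free nuclear receptor dimers were applied to custom Agilent 4×180K protein-binding microarrays whose double-stranded probes carried direct-repeat seeds, single-nucleotide variants, half-site ablations and random human genomic background sequences in 34-nt variable regions. Incubation lasted 1 h. Binding z-scores were computed against the random background probes from regression-normalized fluorescence.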

[2] = system: LXRa:RXRa (NR concentration 270 nM, RXRa partner concentration 90 nM)
Method in brief: as §1

[3] = system: LXRa homodimer (NR concentration 270 nM)
Method in brief: as §1

[4] = system: LXRb:RXRa (NR concentration 270 nM, RXRa partner concentration 90 nM)
Method in brief: as §1

[5] = system: LXRb homodimer (NR concentration 270 nM)
Method in brief: as §1

[6] = system: PPARa:RXRa (NR concentration 270 nM, RXRa partner concentration 90 nM)
Method in brief: as §1

[7] = system: PPARg:RXRa (NR concentration 180 nM, RXRa partner concentration 90 nM)
Method in brief: as §1

[8] = system: PPARg:RXRa 270nM:90nM, anti-RXR (NR concentration 270 nM, RXRa partner concentration 90 nM)
Method in brief: as §1

[9] = system: PPARg:RXRa 30nM:10nM, anti-RXR (NR concentration 30 nM, RXRa partner concentration 10 nM)
Method in brief: as §1

[10] = system: PPARg:RXRa 90nM:30nM, anti-RXR (NR concentration 90 nM, RXRa partner concentration 30 nM)
Method in brief: as §1

[11] = system: PPARg:RXRa DBDmut IVT, anti-RXR (DBD mutation: RXRa K156A/R161A, NR concentration 270 nM, RXRa partner concentration 90 nM)
Method in brief: as §1

[12] = system: PPARg:RXRa IVT, anti-PPARg (NR concentration 270 nM, RXRa partner concentration 90 nM)
Method in brief: as §1

[13] = system: PPARg DBDmut:RXRa IVT, anti-PPARg (DBD mutation: PPARg1 K132A/R137A, NR concentration 270 nM, RXRa partner concentration 90 nM)
Method in brief: as §1

[14] = system: PPARg DBDmut IVT, anti-PPARg (DBD mutation: PPARg1 K132A/R137A, NR concentration 270 nM)
Method in brief: as §1

[15] = system: PPARg homodimer (NR concentration 180 nM)
Method in brief: as §1

[16] = system: PXR:RXRa (NR concentration 270 nM, RXRa partner concentration 90 nM)
Method in brief: as §1

[17] = system: PXR homodimer (NR concentration 270 nM)
Method in brief: as §1

[18] = system: RARa:RXR (NR concentration 270 nM, RXRa partner concentration 90 nM)
Method in brief: as §1

[19] = system: RARa homodimer (NR concentration 270 nM)
Method in brief: as §1

[20] = system: RARb:RXRa (NR concentration 270 nM, RXRa partner concentration 90 nM)
Method in brief: as §1

Sequence	PBM binding z-score [1]	PBM binding z-score [2]	PBM binding z-score [3]	PBM binding z-score [4]	PBM binding z-score [5]	PBM binding z-score [6]	PBM binding z-score [7]	PBM binding z-score [8]	PBM binding z-score [9]	PBM binding z-score [10]	PBM binding z-score [11]	PBM binding z-score [12]	PBM binding z-score [13]	PBM binding z-score [14]	PBM binding z-score [15]	PBM binding z-score [16]	PBM binding z-score [17]	PBM binding z-score [18]	PBM binding z-score [19]	PBM binding z-score [20]
CGTCCAAGGTCAGAGCGGTCAGTGAATGCCGAGT	4.97	4.15	1.27	2.69	-0.231	3.86	1.33	2.69	0.148	1.42	2.63	2.2	-0.349	0.202	2.18	3.25	2.78	3.14	0.595	4.58
GGAACTAGGGCAAGTTGATAGCAGAGTTTGATGG	0.0855	0.0269	0.0494	-0.0975	-0.374	2.15	3.63	3.21	1.12	2.57	7.19	6.86	0.964	0.266	0.42	0.0404	0.803	-0.0697	-0.11	1.69
CCTATTAGTTGACCATAATGGCAACCGAAGCTCG	0.282	0.486	0.78	0.483	1.03	0.289	0.468	-0.0519	-0.187	0.0677	0.772	0.551	0.742	1.21	2	0.599	1.05	0.673	2.52	0.621
TCATATACGTAAACAGGTGAAAGTCCGTAAGTTA	1.15	1.2	0.468	1.33	0.615	1.75	1.14	2.99	4.45	3.61	2.72	1.26	1.21	1.05	1.24	1.19	0.801	1.68	1.67	0.855
TCTTGTAGATCAAAGGTTAAGAATGCCGAAGCCT	2.11	2.06	0.248	1.94	0.134	4.68	7.84	7.95	8.02	8.37	2.34	3.51	1.47	0.478	1.27	1.95	-0.149	2.85	0.414	1.87
TGAATTAGGTTAAAGATCAGGGAACGTGGCGTCG	0.694	0.724	0.0716	0.548	0.342	4.09	6.76	7.47	5.99	8.06	6.08	5.63	0.86	1.43	1.58	0.403	0.276	1.12	1.04	1.19
CGAACTAGGTCATTGACAGGACAGTGACTAGTAA	4.31	2.96	0.385	1.79	0.0478	4.71	7.47	6.11	3.43	5.59	8.03	8.27	2.04	1.38	0.886	1.81	0.0529	2.44	0.0227	3.58
CCTAGCAGGCCAATCTGGGTCACTCACGGCTTGA	0.571	1.17	-0.195	0.493	-0.78	2.81	1.85	1.92	-0.256	1.18	4.16	4.93	-0.714	-0.428	0.645	0.777	-0.161	1.18	-0.509	1.56
ATCGAAAGGTCGACGAGGTGAGTTTACACCGTTT	4.66	3.45	0.17	2.95	0.407	4.71	2.73	3.1	0.726	2.05	0.636	2	1.01	0.288	1.24	3.35	0.675	3.27	0.024	3.9
ATCGAAAGGTCGTAAGGTGAGTATACAGAAAGGC	4.53	3.79	0.462	2.98	0.6	4.62	3.45	3.46	1.6	2.5	0.287	2.13	1.43	1.06	2.31	2.96	0.735	4.21	0.848	3.72
ACTCGGAGGACAAAGGTCAGAGCGACGCCAGTGA	4.14	4.3	1.14	3.61	0.216	4.97	7.85	6.9	5.06	7.27	0.874	3.53	-0.107	-0.757	3.73	4.04	0.438	4.89	0.829	4.57
CCTAGCAGGCCAATCTGGGTCACTCGAGGCTTGA	-0.0192	1.35	-0.447	0.667	-1	2.98	1.69	1.96	0.0407	1.13	4.16	4.75	-0.336	0.34	1.39	1.1	-0.592	1.85	-0.324	1.56
CGAACTAGGTCAAGAGGTCAAAGTCCGCTTCCCG	7.13	6.37	6.49	5.6	1.59	6.58	10.1	7.94	7.44	8.35	8.26	8.1	0.974	-0.335	5.23	6.23	3.31	7.7	2.18	5.48
ATATGTAGGTTAAGGGTCATTCACGTTGGTTCGC	5.72	4.91	2.96	4.5	1.26	6.49	11.8	9.66	9.95	11.2	7.26	8.08	3.39	2.65	4.43	4.79	0.957	5.91	1.47	3.54
GCGACTGGGGCATAGCAGGTTACCATAAGGTTGG	0.397	0.135	-0.575	0.25	-0.915	1.2	1.02	0.684	-0.371	0.318	3.87	2.96	-0.728	-0.706	-0.174	0.0194	-0.519	0.4	-0.975	0.81
GATATTAGTTGAAAGGGCAACCGAATGATTCTCG	0.693	1.12	0.566	1.26	0.285	2.63	2.9	4.65	2.47	4.54	0.557	1.16	0.952	0.799	2.21	0.994	0.916	1.81	2.21	2.27
ACTAGCAGGCCAAGTTTGGGTCACTCAAACAAAG	0.133	0.0719	-0.339	0.663	-0.95	1.49	0.094	0.413	-0.485	0.0599	1.09	1.22	-0.627	-1.37	0.284	0.859	-0.237	1.45	-0.797	1.83
ATCGAACGGTCGAAGGTGAGTATACCCACCCGAA	-0.145	-0.0927	-0.458	-0.384	-0.206	0.517	1.03	1.22	0.0354	0.698	-0.97	0.443	0.226	-0.543	-0.177	-0.254	-0.523	0.0689	-0.549	1.05
CCCACTGGGCCATCAGGTCATTGATATCAACGTT	1.16	1.11	1.5	1.63	-0.17	2.74	2.87	3.57	1.18	2.86	3.84	5.07	0.243	0.0844	2.19	1.57	0.893	1.95	0.424	2.04
